TWEAK Fn14 block: inhibitors of TWEAK-Fn14 signaling, primary screen, luciferase reporter cells, uHTS | AID 1159606, 2016 | TWEAK-stimulated Fn14 reporter cells, luciferase luminescence, 8 h | inhibition, % at 10 µM | actives 2% (n = 360,000); in the data active means inhibition above about 50%
KKLEB tox: cytotoxicity in KKLEB CF airway cells, primary screen, cytotoxicity control for CF NF-kB inhibitor project, cell-based, uHTS, fluorescence assay plates; KKLEB CF airway cells viability, ATPlite luminescence, overnight; stronger effect = lower value; cells stimulated with P. aeruginosa culture filtrate; activity change (cytotoxicity), % at 5 µM; actives 0.36% (n = 360,000); AID 602141, 2011;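 active means corrected activity change at or below -50% at 5 µM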
TROY NFkB inh: inhibitors of TROY-driven NF-kB signaling, primary screen, Q293 LMP1-TROYcd cells, NF-kB luciferase, uHTS. Q293 LMP1-TROYcd NF-kB luciferase reporter, 4 h. inhibition, % at 10 µM. actives 0.98% (n = 360,000);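 active means compounds whose plate-normalised and pattern-corrected inhibition of the luciferase reporter signal at the single screening dose is 50% or more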
Peg3 promoter: Peg3 promoter-driven luciferase inhibitors, primary screen, cell-based, HeLa, luciferase luminescence. HeLa PEG-Prom luciferase reporter, overnight. inhibition, % at 20 µM. actives 1.7% (n = 360,000);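 active means inhibition of at least 50% at 20 µM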
CF NFkB block: inhibitors of PAF-induced NF-kB signaling, primary screen, cell-based, GFP fluorescence, uHTS; inhibition, % at 5 µM; AID 588850, 2011; KKLEB NF-kB-GFP reporter, GFP fluorescence overnight; actives 0.86% (n = 360,000);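 active means at least 50% inhibition at 5 µM, scaled per plate between neutral and stimulator controls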;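 further: PAF is a Pseudomonas aeruginosa culture filtrate used as stimulus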
HIF-2a inh: HIF-2a reporter inhibitors, primary screen, luminescence, 786-0 RCC cells | 786-0 RCC cells HIF-2a reporter, luciferase luminescence, overnight | actives 0.72% (n = 360,000) | AID 624352, 2012 | inhibition, % at 18.8 µM;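 active means inhibition of the luminescence signal of 40% or more relative to plate controls, in a single-dose primary screen at 18.75 µM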
CF NFkB conf: inhibitors of PAF-induced NF-kB signaling, retest, confirmation, cell-based, GFP fluorescence, single concentration | shares compounds with CF NFkB block | KKLEB CF airway cells, overnight | inhibition, % at 5 µM | actives 64% (n = 1,300) | AID 602472, 2012; in the data active means inhibition above about 40%;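 further: stimulus PAF is a Pseudomonas aeruginosa filtrate and not platelet activating factor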
Each line names hits and unclear results; the compound was inactive in the other large screens (follow-up assays come after a bar, where shown). Most compounds without a hit are left out; they make up all but 3.9% or so of the library.

C#CCOCCOCCOCCNc1nc(N2CCN(C(=O)C(Cc3cc4ccccc4[nH]3)n3cc(C(N)Cc4ccc(O)cc4)nn3)CC2)nc(N2CCN(C(=O)C(CCC(=O)O)n3cc(C(N)C(C)CC)nn3)CC2)n1 (stereo unspecified)	none
O=C(c1ccco1)N1CCN(c2ncnc3scc(-c4ccccc4)c23)CC1	none
O=C1C=C(NC2=CC3OC(c4ccccc4)OCC3OC2=O)CCC1 (stereo unspecified)	TWEAK Fn14 block 70.6, CF NFkB block 71.4 | CF NFkB conf 47.0
COc1ccc(NC(=O)c2ccc([N+](=O)[O-])o2)cc1	CF NFkB block 51 | CF NFkB conf inactive
CC(=O)Nc1ccc(OS(=O)(=O)c2ccccc2C)cc1	none
O=S(=O)(c1cccc(NC(=S)N2CCN(c3ccccc3)CC2)c1)C(F)F	none
CN1OC[C@@H]2C(=O)N3CCc4c([nH]c5ccccc45)[C@@H]3C[C@@H]21	none
Cc1ccc(C)c2c1CCC(=Cc1ccccc1[N+](=O)[O-])C2=O	none
C=CC[C@@H](CC(=O)N[C@H](CO)Cc1ccccc1)C(=O)NC[C@H](OC(=O)[C@@H](CC=C)Cc1ccc(F)cc1)c1ccccc1	Peg3 promoter 78.6, CF NFkB block 54.2 | CF NFkB conf 63.0
COc1cccc(Nc2nc(-c3ccc4c(c3)OCCO4)cs2)c1	none
CCN(CC(=O)NCc1ccc(Cl)cc1)C(=O)c1sccc1C	none
Cc1ccc(C(=O)COc2cc(O)c3c(=O)cc(-c4ccccc4)oc3c2)cc1	CF NFkB block 69 | CF NFkB conf 43
Cc1ccc2nc(/C(C#N)=C\c3cc(O)ccc3[N+](=O)[O-])[nH]c2c1	none
CN(C)Cc1cc(O)c(CN(C)C)cc1O	none
Nc1c(Cl)c(Cl)nc(C(=O)N/N=C/c2cccnc2)c1Cl	CF NFkB block 51.0 | CF NFkB conf inactive
CCc1ccc(NC(=O)c2noc3c2CCCCC3)cc1	none
O=C(O)CC(NS(=O)(=O)c1ccc(Br)cc1)c1ccco1 (stereo unspecified)	none
O=C(CCc1nc(-c2ccccc2)no1)NCc1ccccc1CN1CCOCC1	none
COc1ccc2[nH]c3c(c2c1)CCN1C(=O)C(CC(=O)NCCN2CCOCC2)C[C@H](C(=O)N2CCOCC2)[C@@]31CCC1CCCC1 (stereo partly specified)	none
COc1ccccc1Cc1c(-c2cccc(Br)c2)nc2c(C)cc(Br)cn12	CF NFkB block 55 | CF NFkB conf inactive
CC(=O)Nc1ccc(NC(=O)COC(=O)c2c3c(nc4ccccc24)CCN(Cc2ccccc2)C3)cc1	CF NFkB block 56.8 | CF NFkB conf 72.1
O=C(CCN1C(=O)S/C(=C\c2ccccc2)C1=O)N1CCCCC1	none
CCNC(=O)N(CC)C[C@H]1N[C@@](Cc2ccccc2)(C(=O)OC)[C@H]2C(=O)N(C)C(=O)[C@@H]12	none
Cn1cc([N+](=O)[O-])c(C(=O)Nc2ccc(C3CCCCC3)cc2)n1	CF NFkB block 52.1 | CF NFkB conf inactive
CCOC(=O)c1c(C)[nH]c(C(=O)N/N=C/c2ccc(Br)cc2)c1C	TWEAK Fn14 block 55, CF NFkB block 56 | CF NFkB conf 79
CCOC(=O)COc1ccc2c(c1)C(=O)CC(C)(c1cccnc1)O2 (stereo unspecified)	none
CN(C)C(CNC(=O)C1CCN(S(=O)(=O)c2ccccc2)CC1)c1ccccc1 (stereo unspecified)	CF NFkB block 71 | CF NFkB conf inactive
Clc1nc(Cl)c2ncn(-c3ccccc3)c2n1	Peg3 promoter 81, CF NFkB block 76 | CF NFkB conf inactive
Clc1ccc(CSc2nnc(-c3ccncc3)o2)cc1	CF NFkB block 70 | CF NFkB conf 62
Cc1ccc2c(c1)c1c3n2CCN(C(=O)CN2CCN(C)CC2)C3CCC1 (stereo unspecified)	none
Cc1noc(C)c1-c1ccc2ncnc(NCC3CCCCN3C)c2c1 (stereo unspecified)	none
O=[N+]([O-])c1ccc(-c2nn(-c3ccccc3)cc2/C=N/n2c(-c3cccs3)n[nH]c2=S)cc1	CF NFkB block 55.6 | CF NFkB conf inactive
Nc1c(C(=O)Nc2ccccc2)sc2nc3c(c(-c4ccco4)c12)CCCC3	CF NFkB block 51 | CF NFkB conf inactive
CC1(C)CC(=O)C2=C(C1)N(CCN1CCOCC1)C1=C(C(=O)CC(C)(C)C1)C2c1ccc(Cl)cc1	CF NFkB block 57 | CF NFkB conf inactive
CS(=O)(=O)Nc1ccccc1C(=O)OCC(=O)NCc1cccs1	CF NFkB block 51 | CF NFkB conf inactive
C=CCN(c1cccc(C(F)(F)F)c1)S(=O)(=O)c1cccc(C(=O)OCC(=O)NC(N)=O)c1	none
CC(C)(C)NC(=O)C1C(c2ccc(C(F)(F)F)cc2)=Nc2ccccc2N1C(=O)c1cccc2ccccc12 (stereo unspecified)	none (no result: TWEAK Fn14 block, KKLEB tox, TROY NFkB inh, Peg3 promoter, CF NFkB block)
N=C1N(c2ccccc2)C(=S)C(=Nc2ccccc2)N1c1ccccc1	Peg3 promoter 74, CF NFkB block 67 | CF NFkB conf 81
O=C(O)/C=C/C(=O)Nc1ccc2c(c1)C(=O)c1ccccc1C2=O	none
C[C@@H]1OC(Nc2ccc(N=Nc3ccccc3)cc2)[C@H](O)[C@H](O)[C@H]1O (stereo partly specified)	none
CCCCCCSc1cc(-c2nc3ccc(C)cn3c2NCc2ccccc2)ccc1OC	CF NFkB block 53 | CF NFkB conf inactive
COc1ccc(S(=O)(=O)N2Cc3ccccc3CC2C(=O)O)cc1 (stereo unspecified)	none
Cc1ccc(S(=O)(=O)CCC(=O)OCC(=O)N2c3ccccc3CC2C)cc1 (stereo unspecified)	none
O=C1C2C(c3ccccc3)CC=CC2[C@H](c2ccc3ccccc3c2)N1Cc1ccccc1 (stereo partly specified)	CF NFkB block 55 | CF NFkB conf 43
COc1ccc(NC(=O)c2nc(S(=O)(=O)Cc3cccc(C)c3)ncc2Cl)c(OC)c1	TROY NFkB inh 54.4, Peg3 promoter 108.0, CF NFkB block 93.0 | CF NFkB conf 52.4
COCCNc1nc(N)c([N+](=O)[O-])c(NC2CCCCC2)n1	none
COc1cc2c(c(OC)c1OC)-c1ccc(NCc3ccccc3)c(=O)cc1C(NC(C)=O)CC2 (stereo unspecified)	CF NFkB block 64 | CF NFkB conf 87

High-throughput results as filed in PubChem.
